High-throughput results (PubChem)
DT40 TDP1 no CPT – qHTS for Inhibitors of human tyrosyl-DNA phosphodiesterase 1 (TDP1): qHTS in cells in absence of CPT; DT40 Tdp1-/- hTDP1 cells, no CPT, ATP luminescence, 48 h; Potency, µM (top dose mostly 46.2 µM), for the others: top-dose activity change, negative = growth inhibition, most hits filed as inhibitors; 15% of 420,000 active; AID 686978, 2013; also: potency is read from the fitted curve at half-maximal effect; % is scaled to controls: 0 for no effect and ±100 for the full control effect; nearly all actives have a fitted effect of over 55% in size
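No-CPT arm: Tdp1-/-;hTDP1 DT40 cells (400/well) plus compounds, incubated ≥48 hr at 37 °C. Readout CellTiter-Glo luminescence.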
TGFb inhibitor – TGF-b pathway inhibition. HepG2 CAGA-GFP TGF-b/SMAD3 reporter, GFP fluorescence, 18 h; TGF-beta stimulated, 500 pg/mL final. 1.2% of 410,000 active. AID 588855. Potency, µM (titrated, usually from 46.1 µM), inactives show at the highest dose activity, negative = inhibition, usual class: inhibitors; also: potency is read from the fitted curve at half-maximal effect; % is scaled to controls: 0 for no effect and ±100 for the full control effect; nearly all actives have a fitted effect of over 65% in size
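TGF-beta reporter screen: HEPG2 CAGA-GFP, 1% FBS, 500 pg/mL TGF-beta final, 18 h; per-cell GFP summed per well; curves fitted and categorized by class.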
HepG2 viability – HepG2 cytotoxicity, counter-screen for TGF-b inhibitors | HepG2 CAGA-GFP viability, ATP luminescence, 18 h | Potency, µM (series often up to 46.1 µM), without a hit: at the top dose activity change, negative = cytotoxicity, usual class: cytotoxic | 0.76% of 410,000 active | AID 588856; also: potency is read from the fitted curve at half-maximal effect
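HepG2 CAGA-GFP cells (1000/well, DMEM with 1% FBS) received compound, then TGF-beta at 500 pg/mL final, and were incubated 18 hours at 37 degrees C. Viability was read by CellTiter-Glo luminescence. Media-only wells were set as complete cell-killing and DMSO as no toxicity.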
TDP1 cell CPT – DT40-hTDP1 cell growth loss with CPT | AID 686979 | Potency, µM (top dose mostly 46.2 µM), inactives show top-dose activity change, negative = growth inhibition, hits mostly inhibitors | 12% of 420,000 active | chicken DT40 Tdp1-/-;hTDP1 cells + 20 nM CPT, ATP luminescence, 48 h; also: potency is read from the fitted curve at half-maximal effect; % is scaled to controls: 0 for no effect and ±100 for the full control effect; nearly all actives have a fitted effect of over 55% in size
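Chicken DT40 Tdp1-/- cells stably complemented with human TDP1 were seeded at 400 cells/well in medium containing 20 nM camptothecin, exposed to pin-transferred compounds, and grown at 37 °C for at least 48 hr. Viability was read as ATP luminescence.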
TDP1 inh – inhibitors of human tyrosyl-DNA phosphodiesterase TDP1; recombinant TDP1, AlphaScreen DNA substrate cleavage; Potency, µM (top dose mostly 130 µM), without a hit: at the top dose activity change, negative = inhibition, most hits filed as inhibitors; 0.28% of 350,000 active; Q9NUW8; also: potency is read from the fitted curve at half-maximal effect; % is scaled to controls: 0 for no effect and ±100 for the full control effect; nearly all actives have a fitted effect of over 40% in size
Target sequence (Q9NUW8 whole entry, looked up): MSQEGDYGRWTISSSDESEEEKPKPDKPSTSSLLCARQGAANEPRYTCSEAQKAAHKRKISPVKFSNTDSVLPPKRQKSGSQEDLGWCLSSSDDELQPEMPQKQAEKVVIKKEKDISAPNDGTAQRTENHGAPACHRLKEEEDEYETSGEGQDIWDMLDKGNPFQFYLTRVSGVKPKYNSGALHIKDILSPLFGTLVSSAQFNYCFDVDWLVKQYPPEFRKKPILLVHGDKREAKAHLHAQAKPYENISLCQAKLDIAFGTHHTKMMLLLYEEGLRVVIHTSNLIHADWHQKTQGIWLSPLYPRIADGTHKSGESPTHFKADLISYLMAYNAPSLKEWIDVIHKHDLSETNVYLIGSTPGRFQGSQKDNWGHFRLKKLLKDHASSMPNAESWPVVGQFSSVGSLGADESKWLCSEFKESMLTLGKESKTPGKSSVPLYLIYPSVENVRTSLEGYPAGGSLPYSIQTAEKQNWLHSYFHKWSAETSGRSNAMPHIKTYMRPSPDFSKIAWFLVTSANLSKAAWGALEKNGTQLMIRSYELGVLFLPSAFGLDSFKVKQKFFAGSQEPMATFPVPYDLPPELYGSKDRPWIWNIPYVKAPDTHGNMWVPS
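Signal: AlphaScreen proximity between streptavidin donor and anti-FITC acceptor beads on intact substrate. Reaction: Tdp1 1 nM, substrate 15 nM final, 5 min RT after 15 min compound preincubation.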
IL-1B inflam inh – blocks inflammasome-driven IL-1 beta release; THP-1 LPS/ATP IL-1B secretion, AlphaLISA, 16 h; active compounds read low; activity change, % at 57.5 µM; 4.7% of 360,000 active; in the data active = activity change below about -50%; inconclusive = mostly about -30% to -49%; also: % is scaled to controls: 0 for no effect and ±100 for the full control effect
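THP-1 cells pretreated 1 hr with compounds (up to 57.5 uM final), then stimulated with LPS (250 ng/mL final) plus ATP (1.25 mM final); secreted IL-1B measured by AlphaLISA after 16 hr, decreased signal indicating inhibition.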
An asterisk follows results filed as active; u = inconclusive; x = no result given; [ ] = dose if it differs, or a comment. Only some compounds are listed: those with a hit (about 18% of all), similar ones and a draw of the others. Unless noted, calls follow the shape of the dose curve; as a rule, active = well fitted curve in the direction sought with a large enough effect; inconclusive = small, poorly fitted or top-dose-only effect, or another doubt; inactive = no such curve, though single readings can be large; an effect the other way counts as inactive or inconclusive.

SMILES	DT40 TDP1 no CPT	TGFb inhibitor	HepG2 viability	TDP1 cell CPT	TDP1 inh	IL-1B inflam inh
CCCCN1CCc2c([nH]c3c(C)cccc23)C1=O	u	-2.2%	-3.5%	29.1µM*	-3.0%	-19.6
Cc1ccc(Cn2nc(C)c(NC(=O)CSc3nc4c(c(C(F)(F)F)n3)CCc3ccccc3-4)c2C)cc1	u	0.0%	4.4%	u	0.0%	0.0
O=c1nc2sc3ccccc3n2c(=O)n1-c1ccc(Cl)c(Cl)c1	10.3µM*	u	-28.3%	u	x	x
Cc1ccc(S(=O)(=O)Nc2ccc3c(c2)CCC3)cc1	16.4µM*	-11.9%	-19.5%	14.6µM*	5.6%	-19.2
O=C(Nc1cccc(C(=O)OCc2cc(=O)n3c4c(sc3n2)CCCC4)c1)c1ccc(Cl)cc1	-20.5%	10µM*	-31.4%	u	1.2%	x
CCOCCOCN(C#N)c1nc(OC)nc(N(C)C)n1	-12.3%	13.2%	-10.1%	10.4%	6.8%	-2.5
Nc1c(NCCC2=CCCCC2)c(=O)[nH]c(=O)n1Cc1ccccc1	6.51µM*	-19.1%	0.7%	25.9µM*	2.0%	-12.1
CCOc1ccc2nc(NC(=O)c3ccc(OCC4CCCO4)cc3)sc2c1 (stereo not drawn)	5.8µM*	-21.0%	-26.6%	4.11µM*	0.6%	-19.5
Cc1cc(C)c(NC(=O)C2CCCN2C(=O)NC2CCCCC2)c(C)c1 (stereo not drawn)	-25.0%	3.2%	5.1%	13.2%	5.4%[56.1 µM]	10.5
CC(C)(C)C1CCc2c(sc(NC(=O)C3CCCO3)c2C(N)=O)C1 (stereo not drawn)	18.4µM*	6.3%	-32.3%	u	1.9%	-9.2
O=C1CCN(CCCN2CCC(=O)N(Cc3ccccc3)C2=S)C(=S)N1Cc1ccccc1	u	-13.9%	-27.6%	u	x	-12.8
O=C(C(=O)N1CCN(C/C=C/c2ccccc2)CC1)c1ccccc1	u	x	x	u	x	1.5
COc1cccc(-c2nc(-c3ccc4c(c3)NC(=O)CO4)cs2)c1	5.17µM*	-0.7%	-26.5%	8.2µM*	0.0%	u
COc1cc(OC)c(NC(=O)CCNC(=O)Cn2cnc3ccccc3c2=O)cc1Cl	u	0.0%	-38.4%	18.4µM*	3.9%	-1.4
CCCc1nc2sc3ccccc3c(=O)c2c(=O)n1Cc1ccc(OC)cc1	20.6µM*	-18.1%	-160.6%	13µM*	4.1%	39.9
C=CCOC(=O)C1=C[C@@H](c2csc3ccccc23)C[C@@H](OCc2ccc(CO)cc2)O1	u	u	-89.4%	u	3.8%	3.0
CCOC(=O)C1C(C(=O)OC)=C(c2ccc(OC)cc2)c2ccccc2N1S(=O)(=O)C(F)(F)F (stereo not drawn)	16.4µM*	u	-19.7%	u	-27.8%[56.1 µM]	-20.2
CC(=O)Nc1cccc(C(=O)/C=C/c2ccco2)c1	u	-3.2%	-31.5%	u	-11.8%	-70.9*
CCOC(=O)c1c(C)[nH]c(C)c1C(=O)COC(=O)c1cccc(S(=O)(=O)N(CC)CC)c1	29.1µM*	-14.0%	-20.4%	u	5.8%	-11.6
Cc1cc2c(SCC(=O)NC3CCCCC3)ncnc2s1	u	-8.6%	-7.2%	-14.3%	9.9%	16.5
O=C(NC(=S)Nc1ccccc1N1CCOCC1)c1ccco1	u	10.8%	4.1%	u	0.6%	1.1
Cc1ccc(C(=O)Nc2cccc(C(=O)OCc3cc(=O)n4c5c(sc4n3)CCCC5)c2)cc1	18.4µM*	u	-24.8%	u	-1.2%	x
CCOc1ccc(CCNC(=O)c2ccc(CS(=O)(=O)Cc3ccccc3Cl)o2)cc1OCC	23.1µM*	u	-28.5%	16.4µM*	11.6%	x
N#CC(C#N)=C1NC2(CCCC2)Cc2ccccc21	u	7.7%	-1.4%	u	1.1%	-1.7
O=C(CN1CCN(Cc2cccc(F)c2)CC1)NCc1ccccc1	u	-12.2%	-35.8%	-22.1%	4.1%	-6.4
SMILES	DT40 TDP1 no CPT	TGFb inhibitor	HepG2 viability	TDP1 cell CPT	TDP1 inh	IL-1B inflam inh
CCOC(=O)c1ccc(N2CN(CCc3ccccc3)CNC2=S)cc1	u	-22.8%	-13.9%	16.4µM*	0.0%	-10.1
O=C(Cc1cccc(NC(=O)C2CCCN(C(=O)c3ccccc3)C2)c1)Nc1ccc(C(=O)N2CCOCC2)cc1 (stereo not drawn)	-2.9%	6.3%	-0.2%	1.1%	x	-12.2
O=C(C[C@H]1C/C=C\C[C@@H](Cc2ccc(F)cc2)C(=O)O[C@H](c2ccccc2)CNC1=O)NCCO	u	-13.1%	12.6µM*	u	2.0%	-1.5
C=CCNc1ncnc2c1ncn2[C@H]1CN(Cc2cccs2)C[C@@H](CO)O1	-11.2%	-2.7%	-26.7%	u	x	u
O=C(CSc1ncccc1-c1nc2ccccc2[nH]1)NC1CC1	-1.0%	13.8%	-19.5%	-27.8%	6.0%	-9.3
CCOc1ccc(C(=O)Nc2cccc(NC(=O)c3ccc(C(C)(C)C)cc3)c2)cc1Br	5.8µM*	-4.9%	-0.8%	u	1.0%[2.28 µM]	x
COc1ccc(C2=Nn3c(nnc3-c3ccc(OC)c(OC)c3)SC2)c(OC)c1	x	x	x	x	17.9%	x
Cc1cc(C)cc(NC(=O)Cn2c(=O)n(-c3ccc(C)c(C)c3)c(=O)c3oc4ccccc4c32)c1	4.1%	-12.1%	-14.8%	8.2%	2.6%	x
CC1CCCC(C)N1C(=O)COC(=O)c1ccc2c(c1)OCO2 (stereo not drawn)	29.1µM*	-5.6%	-7.0%	-0.7%	1.0%	12.8
CC1CCCN(S(=O)(=O)c2cc3c(cc2Cl)NC(=O)CO3)C1 (stereo not drawn)	u	-3.3%	-18.8%	u	0.0%	x
CSCCOC(=O)COc1ccc(/C=N/NC(=O)c2nn(C)cc2Cl)cc1	u	-1.4%	-33.6%	-19.3%	5.3%	-69.4*
